Screens deposited in PubChem by National Center for Advancing Translational Sciences (NCATS).
NPC1 prom act: NPC1 promoter activation; Huh7 NPC1 promoter luciferase reporter, 24 h; Potency, µM (series often up to 9.22 µM), most hits filed as activators; 320,000 compounds, 2.4% hits; AID 485313; note: nearly all actives have a fitted effect of over 60% in size
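Compounds in DMSO were transferred onto Huh7 NPC1-luciferase reporter cells pre-incubated 2 h; after 24 h at 37 °C, Amplite reagent was dispensed and luminescence recorded 10 min later.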
ELG1 genotoxic: genotoxicity induction in ELG1-luciferase HEK293T cells; HEK293T ELG1-luciferase reporter, luminescence, 16 h; Potency, µM (highest dose often 46 µM), usual class: activators; 330,000 compounds, 1.3% hits; note: nearly all actives have a fitted effect of over 60% in size
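Luminescence read-out: rising ELG1-luciferase signal, reflecting elevated ELG1 protein under genetic stress, flags genotoxic compounds. Cells were treated for 16 hr at 37 °C before ONE-Glo detection.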
FLuc counter: firefly luciferase modulation, counter-screen for miR-21 project | P08659 | purified FLuc, Km substrates, luminescence inhibition | Potency, µM (series often up to 57.5 µM), hits mostly inhibitors | 360,000 compounds, 6.9% hits; note: nearly all actives have a fitted effect of over 55% in size
Target sequence (P08659 whole entry, looked up): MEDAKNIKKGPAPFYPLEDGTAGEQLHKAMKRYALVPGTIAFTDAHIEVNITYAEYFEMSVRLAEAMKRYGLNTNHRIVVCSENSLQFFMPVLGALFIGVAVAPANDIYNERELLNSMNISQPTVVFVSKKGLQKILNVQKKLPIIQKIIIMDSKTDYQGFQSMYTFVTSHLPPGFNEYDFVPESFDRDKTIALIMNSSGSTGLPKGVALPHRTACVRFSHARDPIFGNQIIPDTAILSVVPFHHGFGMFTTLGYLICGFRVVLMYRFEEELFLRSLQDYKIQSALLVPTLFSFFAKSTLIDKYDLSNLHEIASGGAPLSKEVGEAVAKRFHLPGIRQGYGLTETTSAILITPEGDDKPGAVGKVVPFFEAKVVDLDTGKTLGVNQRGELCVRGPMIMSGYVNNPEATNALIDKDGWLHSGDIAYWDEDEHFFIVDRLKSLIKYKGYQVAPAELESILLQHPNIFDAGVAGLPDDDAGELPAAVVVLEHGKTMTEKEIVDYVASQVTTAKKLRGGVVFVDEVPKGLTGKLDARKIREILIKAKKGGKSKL
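Purified P. pyralis luciferase, 10 nM final, with Km-level 10 uM D-luciferin and 10 uM ATP in 50 mM Tris acetate pH 7.5, 10 mM Mg acetate, 0.01% Tween-20, 0.05% BSA; 6-point qHTS titration about 60 µM downward; luminescence read.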
SMN2 splice enh: enhancers of SMN2 splice variant expression. HEK293 SMN2-luciferase splicing reporter, luminescence, 30-36 h. 210,000 compounds, 2.8% hits. Potency, µM (highest dose often 46.1 µM), usual class: activators. AID 1458; note: nearly all actives have a fitted effect of over 55% in size
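HEK293 cells carry an SMN2 […]–luciferase reporter in which exon 7 inclusion puts luciferase in frame. Cells were plated 10-12 h before compound addition, then incubated 30-36 h at 37C. ONE-Glo luminescence was read; sodium butyrate at 4.5 mM final served as control.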
Rab9 prom act: activates the Rab9 promoter | Huh7 Rab9 promoter-luciferase reporter, luminescence, 24 h | Potency, µM (top dose mostly 9.22 µM), usual class: activators | 320,000 compounds, 2.8% hits | AID 485297; note: nearly all actives have a fitted effect of over 60% in size
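Rab9 promoter-driven luciferase in stably transfected Huh7 cells; 1500 cells/well rested 2 h, exposed to compound in DMSO for 24 h at 37 °C, 5% CO2. Luminescence read 10 min after adding luciferase reagent at ambient temperature.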
A number is an active result; – = inactive; ? = inconclusive; · = no result shown. Rows were chosen to be rich in hits. Some 7.5% of all compounds tested hit in one or more screens of this group. Calls come from the whole dose curve; as a rule, active = well fitted curve in the direction sought with a large enough effect; inconclusive = small, poorly fitted or top-dose-only effect, or another doubt; inactive = no such curve, though single readings can be large; an effect the other way counts as inactive or inconclusive.

SMILES | NPC1 prom act | ELG1 genotoxic | FLuc counter | SMN2 splice enh | Rab9 prom act
CCc1cc(=O)oc2cc(C)cc(OCC(=O)N3CCC(C(=O)O)(c4ccccc4)CC3)c12 | – | – | – | · | –
COc1ccc(CCn2c(O)c(C=NCc3cccnc3)c(=O)[nH]c2=O)cc1OC | – | – | – | – | –
COc1cccc(-n2c(O)c(C=NCCN3CCOCC3)c(=O)[nH]c2=O)c1 | – | – | – | – | –
COc1ccc(C2CC(c3c(O)n(CCc4ccccc4)c(=O)[nH]c3=O)=NN2)cc1OC (stereo not given) | – | – | 19µM | · | –
CC1(C)C(=O)C=C[C@@]2(C)C1CC(O)[C@]1(C)C2CC[C@@]2(C)C(c3ccoc3)OC(=O)C3O[C@]312 (stereo not given in full) | · | · | · | – | ·
CCc1ccc(-c2nn(Cc3ccccc3)cc2C=O)cc1 | 2.51µM | ? | 6.75µM | 14.1µM | 1µM
O=S(=O)(c1ccccc1)N1CCN2CCCC2C1 (stereo not given) | – | – | – | · | –
O=C(c1ccc(Cl)cc1)C1CCCN(Cc2ccon2)C1 (stereo not given) | – | – | – | · | –
COc1cc(CNC(=O)CCCC/C=C\C(C)C)ccc1O | – | · | – | – | –
O=C(Oc1ccc2ccccc2c1)c1ccco1 | – | – | 12µM | – | –
CNC(=O)Oc1ccc(-c2cn3cc(C)ccc3n2)cc1 | 0.355µM | ? | 0.338µM | 1.78µM | 0.316µM
CCOC(=O)CSc1ncnc2c1cnn2-c1ccccc1 | – | – | 12µM | ? | –
O=P(NC(c1ccccc1)c1ccccc1)(Oc1ccccc1)Oc1ccccc1 | – | – | – | – | –
N#Cc1cc2c(nc1SCC(=O)Nc1cccc(F)c1)C1CCN2CC1 | · | · | – | 6.31µM | ·
Cc1cc(C=C2C(=O)NC(=S)NC2=O)c(C)n1C1CCCC1 | – | 20.6µM | 1.51µM | – | –
O=C(c1cc(-c2cccc(Cl)c2)on1)N1CCOCC1 | 2.82µM | 23.1µM | 13.5µM | · | 3.16µM
CN(C)c1ccc(C(=O)c2ccc(N(C)C)cc2)cc1 | – | 23.1µM | 13.5µM | – | –
O=C(CSc1nnc(NC(=O)c2ccccc2[N+](=O)[O-])s1)NCc1ccco1 | – | – | 13.5µM | · | –
CC(=O)N1CCC(N2CCCC(C(=O)c3cccc(Cl)c3)C2)CC1 (stereo not given) | – | – | – | – | –
CN(C)c1ccccc1 | · | · | · | – | ·
O=C1NC(=O)N(Cc2ccc(F)cc2)C(=O)/C1=C/c1cccs1 | – | ? | ? | – | –
O=c1c2ccccc2[se]n1-c1ccccc1 | – | – | 6.01µM | – | –
CNc1cc(Cl)c2nonc2c1[N+](=O)[O-] | – | – | – | – | –
NC(=O)c1ncn(C2OC(CO)C(O)C2O)n1 (stereo not given) | · | · | · | 15.8µM | ·
CCOc1ccc2nc(NC(=O)c3cccn(Cc4ccc(C)cc4)c3=O)sc2c1 | · | · | – | · | ·
SMILES | NPC1 prom act | ELG1 genotoxic | FLuc counter | SMN2 splice enh | Rab9 prom act
O=C(Nc1nc2ccccc2s1)c1cccn(Cc2ccccc2)c1=O | · | · | 0.757µM | · | ·
NC1CCC(CC2CCC(N)CC2)CC1 (stereo not given) | · | · | · | – | ·
Cc1cc(N2CCCCC2)ccc1C=C1C(=O)N(C)C(=S)N(C)C1=O | – | – | ? | – | –
COc1ccc(-n2c(=S)[nH]c3c(sc(=S)n3-c3ccccc3)c2=O)c(OC)c1 | – | – | 10.7µM | · | –
O=C(O)c1cn(Cc2ccccc2)nc1-c1ccccc1 | – | – | – | – | –
CCOC(=O)c1ccccc1N | · | – | · | – | ·
Cc1ccc(/C=C/C(=O)C2C(=O)c3ccccc3C2=O)cc1 | ? | ? | 0.19µM | 10µM | ?
Cc1cnn(-c2cc(Oc3ccccc3)ncn2)c1 | ? | 1.46µM | 16.9µM | · | ?
COc1ccc(NC2=NCC(C)S2)cc1 (stereo not given) | – | – | – | – | –
